The results in this text go back to PubChem BioAssay AID1347416 (National Center for Advancing Translational Sciences (NCATS), 2020).

The structures appear in SMILES notation. Among all 4,100 compounds or so, about 1,600 (39%) were called active. Not shown: some 25% with an inconclusive outcome. Calls come from the whole dose curve; as a rule, active = well fitted inhibition curve with a large enough effect; inconclusive = small, poorly fitted or top-dose-only effect; inactive = no such curve, though single readings can be large or run the other way. The list shows a part of the results.
Potency is the fitted concentration of half-maximal effect.

A short description of the assay: qHTS Validation assay for Inhibitors of Plasmodium falciparum Dd2 growth in vitro. Note: nearly all actives have a fitted effect of over 70% in size. To be noted: P. falciparum Dd2 in RBCs, SYBR Green growth, 72 h; series mostly up to 28.7 µM. In a few lines:
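P. falciparum Dd2-infected red blood cells (2.5% hematocrit, 0.3% parasitemia) grown 72 h at 37 °C under 5% O2 with compounds in a titration, 29 uM to 0.5 nM final. Growth read as SYBR Green-1 fluorescence after ~16 h lysis; artesunate 300 nM as positive control.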
In the case of `COc1cc(OC)cc(C(=O)Oc2c(CN3CCOCC3)cc(Cl)c3cccnc23)c1`, the Potency entry is “inactive”.

As for `Cc1ccccc1C(=O)NNc1ccc(-c2csnn2)cc1`, the Potency result is “inactive”.

On to `Cc1ccc(C(=O)Nc2ccc(OCc3cc(=O)n4c(C)csc4n3)cc2)cc1`, for which the Potency result was “inactive”.

On to `CC1CCCCN1S(=O)(=O)c1ccc(C(=O)Nc2ccccc2-c2nc3ccccc3[nH]2)cc1` (stereo not drawn), for which the Potency is 7.5 µM (active).

With `COc1nccnc1NC1CCN(C(=O)Cc2ccccc2)CC1`, the Potency result was “inactive”.

Take `CN(C)C[C@H]1C[C@@H](CO)CN(C(=O)c2ccccc2OC(F)(F)C(F)F)C1`: the Potency entry is “inactive”.

Take `O=C(Nc1ccc(Nc2ccncc2)cc1)c1ccc(Nc2ccnc3ccc([N+](=O)[O-])cc23)cc1`: the Potency was 0.75 µM (active).

For the compound `COc1ccc2c(c1OC)C(=O)OC2CC(=O)c1ccc(O)cc1` (stereo not drawn), the Potency entry was “inactive”.

Consider `CC(C)OCc1cc(CN2CCN(c3cccc(C(F)(F)F)c3)CC2)c(O)c2ncccc12`, for which the Potency is 6.68 µM (active).

On to `Nc1ccc2nc(-c3cccnc3)[nH]c2c1`, for which the Potency result was “inactive”.

For the compound `COc1cc(OC)cc(C(=O)N2CCC(c3nc(C4CCOC4)no3)CC2)c1` (stereo not drawn), the Potency entry was “inactive”.

For the compound `Cc1nn(-c2ccccc2)nc1-c1nnc(-c2ccc(C(F)(F)F)cc2)o1`, the Potency result was “inactive”.

On to `CC(C)COc1ccc(C(=O)N/C(=C\c2cccc([N+](=O)[O-])c2)C(=O)OC(C)C)cc1`, for which the Potency was 0.531 µM (active).

With `CC1(C)N=C(N)N=C(N)N1c1ccc(OCCCOc2ccccc2)c(Cl)c1`, the Potency was 2.99 µM (active).

As to `O=C1C2=C(Nc3ccccc3SC2c2c(F)cccc2Cl)c2ccccc21` (stereo not drawn), the Potency was 9.44 µM (active).

As to `CCOCCOC1CCN(S(=O)(=O)c2c(C)noc2C)CC1`, the Potency result is “inactive”.

For the compound `CC(C)CCNC(=O)c1cnc2c(c1)N(C(=O)Cc1cn(C)c3ccccc13)CCC2`, the Potency result was “inactive”.

As to `COc1ccccc1CC(=O)N1CCC2(CC1)N=C(c1cccc(Br)c1)NO2`, the Potency result is “inactive”.

Take `O=C(Nc1ccc(C(=O)OC[C@@H]2CCCN3CCCC[C@H]23)cc1)c1cccc(Br)c1`: the Potency was 6.68 µM (active).

Turning to `CCCc1noc(-c2cccn3c(CNC(=O)c4ccc(Cl)cc4)nnc23)n1`, the Potency entry was “inactive”.

For `COC(=O)c1cnn(-c2ccc(C(=O)Nc3ccc(OC(F)(F)F)cc3)cc2)c1N`, the Potency is 4.73 µM (active).

As for `CC(=O)Nc1ccc(NC(=O)Cn2ccn3nc4c(c3c2=O)CCCCC4)cc1`, the Potency entry was “inactive”.

Turning to `O=c1cc(-c2ccccc2)c2ccc3c(c2o1)CN(Cc1ccccc1)CO3`, the Potency was 2.66 µM (active).

For the compound `c1ccc(Oc2nc(-c3ccccn3)nc3ccccc23)cc1`, the Potency is 7.5 µM (active).

As to `COc1ccc(/C=C\c2onc(C)c2S(=O)(=O)N2CCC(C(=O)Nc3ccc(C)cc3C)CC2)cc1`, the Potency is 0.842 µM (active).

For the compound `O=C1CC2(CCN(Cc3cccs3)CC2)Oc2cc(Cl)ccc21`, the Potency was 5.31 µM (active).

For the compound `CNC(=O)c1cnc2c(c1)N(C(=O)Cc1ccc(C(C)C)cc1)CCC2`, the Potency result is “inactive”.

For `CCc1ccc(CN(C(=O)c2cc3ccccc3oc2=O)C2CCS(=O)(=O)C2)cc1` (stereo not drawn), the Potency entry is “inactive”.

As to `CCc1cc2c(Sc3nc4ccccc4s3)ncnc2s1`, the Potency is 1.5 µM (active).

In the case of `COc1cc(O)c(C(CCN2CCCC(C)C2)c2ccc3c(c2)OCO3)c(OC)c1` (stereo not drawn), the Potency is 0.531 µM (active).

Regarding `Cn1c(=O)oc2cc(S(=O)(=O)CCC(=O)N3CCN(c4ccccc4F)CC3)ccc21`, the Potency entry was “inactive”.

As to `Cc1ccc(-c2nnc3ccc(-c4ccoc4)nn23)nc1`, the Potency result was “inactive”.

As for `CCC(C)c1ccc(NC(=O)c2cccnc2)cc1` (stereo not drawn), the Potency entry was “inactive”.

In the case of `OC(CNCC(c1ccco1)N1CCCCC1)c1ccccc1` (stereo not drawn), the Potency is 5.96 µM (active).

For `CC1CCc2cc(F)ccc2N1C(=O)CSc1nnc2c(n1)[nH]c1ccccc12` (stereo not drawn), the Potency was 7.5 µM (active).

Turning to `Cn1cc(CC(=O)N2CCCc3ncc(C(=O)Nc4cccnc4)cc32)c2ccccc21`, the Potency result is “inactive”.

As for `O=C(Nc1ccc(-c2nnc3n2CCCC3)cc1)c1ccccc1F`, the Potency result was “inactive”.

With `CCOc1ccc(CN2C(=O)c3ccccc3Sc3ccc(C(=O)N4CCN(C)CC4)cc32)cc1`, the Potency is 0.299 µM (active).

As to `Cc1ccc(C(=O)N2[C@@H]3CC[C@H]2CC(NC(=O)c2ccncc2)C3)cc1F` (stereo partly drawn), the Potency result is “inactive”.

On to `Cc1ccccc1OCCSc1nc2ccc(NC(=O)c3ccccc3)cc2s1`, for which the Potency was 15 µM (active).

As for `COc1ccc2nc(N3CCN(C(=O)c4ccc([N+](=O)[O-])o4)CC3)sc2c1`, the Potency was 4.73 µM (active).

On to `COc1ccc2nc(C)cc(Nc3ccc(Cl)c(Cl)c3)c2c1`, for which the Potency is 2.66 µM (active).

Turning to `Cc1ccc(OC2(C(=O)NC(C)c3nn[nH]n3)CCNCC2)cc1` (stereo not drawn), the Potency entry is “inactive”.

On to `Cc1ccc2nc(-c3sc4nc(C)ccc4c3N)[nH]c2c1`, for which the Potency result was “inactive”.

Take `N=c1ccn(Cc2ccc(Cl)c(Cl)c2)cc1`: the Potency is 6.68 µM (active).

In the case of `O=C1c2ccccc2C2=Nc3ccccc3SC(c3ccc(Cl)cc3)C12` (stereo not drawn), the Potency is 2.66 µM (active).

Turning to `Cc1ccccc1-n1c(SCC(=O)Nc2ccc(Cl)cc2Cl)nc(O)cc1=O`, the Potency entry is “inactive”.

Take `Cc1ccc(S(=O)(=O)Nc2cc(=O)[nH]c(SCC(=O)Nc3cccc(C)c3)n2)cc1`: the Potency result is “inactive”.

Take `O=C(CNC1=NCCC1)c1ccc2c(c1)OCCO2`: the Potency entry is “inactive”.

As to `COc1ccc(/C=N/Nc2nc(Nc3ccccc3)nc(N3CCCC3)n2)cc1[N+](=O)[O-]`, the Potency was 6.68 µM (active).

In the case of `Cc1ncc(CN2CCC(C(=O)Nc3ccc(-n4cccn4)cc3)CC2)s1`, the Potency was 4.73 µM (active).

For the compound `CCCN1C(CC(C)C)=NS(=O)(=O)c2cc(NC(=O)c3cccs3)ccc21`, the Potency is 0.335 µM (active).

As for `OC(CNCc1cccc(Cl)c1)c1ccccc1` (stereo not drawn), the Potency is 4.73 µM (active).

As to `COc1ccc2nc3oc(C(=O)NCc4cccs4)cc3cc2c1`, the Potency result was “inactive”.

`COc1ccc(-c2cc3c(=O)n(CCNC(=O)c4ccc(C)c(F)c4)ccn3n2)cc1`: the Potency result is “inactive”.

Take `Cc1ccc(C)n1-c1nnc(N2CCCC(C(=O)NCc3ccccc3)C2)s1` (stereo not drawn): the Potency result is “inactive”.

`COc1cc(C(=O)Nc2ccc3nc(N4CCN(C)CC4)cc(C)c3c2)cc(OC)c1OC`: the Potency is 3.35 µM (active).

`CCOc1ccc(NS(=O)(=O)c2csc(C(N)=O)c2)cc1`: the Potency is 7.5 µM (active).

Consider `Cc1cc(NC(=O)CN2CCN(c3ccc(O)cc3)CC2)no1`, for which the Potency was 4.73 µM (active).

Regarding `COc1ccc(CCN2CC(C(=O)N3CCC(CO)CC3)CCC2=O)cc1` (stereo not drawn), the Potency result was “inactive”.

As for `CC(C)CCN1CCn2c(nn(-c3ccc([N+](=O)[O-])cc3)c2=O)C1`, the Potency was 17.2 µM (active).

`Cc1ccc2c(c1)c1c3n2CCCN(Cc2ccccc2)C3CCC1` (stereo not drawn): the Potency was 4.22 µM (active).

As to `CCC(C(=O)NCCn1ccn2nc(-c3ccc(OC)cc3)cc2c1=O)c1ccccc1` (stereo not drawn), the Potency is 15 µM (active).

Regarding `O=C(COc1ccc(Cl)cc1)N1C[C@@H](CO)[C@H](c2ccccn2)C1`, the Potency result was “inactive”.

In the case of `COc1ccc(C(=O)N2CCC3(CC2)OC(=O)N(Cc2ccc(O)cc2)C3(C)c2ccccc2)cn1` (stereo not drawn), the Potency is 6.68 µM (active).

For the compound `CCc1ccc(Oc2c(C(F)(F)F)oc3c(CN4CCN(C)CC4)c(O)ccc3c2=O)cc1`, the Potency is 0.75 µM (active).

For `O=C(c1ccc(F)c(Cl)c1)N1CCC[C@H]1c1nc(-c2ccccc2)no1`, the Potency entry was “inactive”.

With `CCN(CC)CCN1C(=O)c2ccccc2NC1c1ccc(Br)cc1` (stereo not drawn), the Potency is 1.5 µM (active).

Regarding `Cc1noc(C)c1-c1cc2c(cc(C)n2CCN(C)C)c(-c2cccc(O)c2)n1`, the Potency is 17.2 µM (active).

Take `COc1ccc(-c2ncc3c(n2)OCCN(Cc2ccccc2)C3=O)cc1`: the Potency result was “inactive”.

Consider `O=C(Nc1ccc(Nc2ccncc2)cc1)c1ccc(Nc2ccnc3ccc([N+](=O)[O-])cc23)cc1[N+](=O)[O-]`, for which the Potency was 1.33 µM (active).

With `CCN(Cc1ccccc1)C(=O)CCC[C@@H]1[C@H]2CCCN3CCC[C@@H](CN1C(=O)c1ccccc1)[C@@H]23`, the Potency is 13.3 µM (active).

Regarding `Cc1ccc(Cn2c(C3CCN(C(=O)c4ccc(C(F)(F)F)cc4)CC3)n[nH]c2=O)cc1`, the Potency result was “inactive”.

As to `CCOC(=O)c1[nH]c(C)c(CCC(=O)N2CCN(c3cc(Cl)ccc3C)CC2)c1C`, the Potency was 1.19 µM (active).

In the case of `O[C@H]1[C@H](NCc2ccc(-c3ccccc3)cc2)[C@H]2CO[C@H](O2)[C@@H]1Oc1ccccc1`, the Potency entry was “inactive”.

As for `Cc1cccc(OCC(=O)N2CCC(c3n[nH]c(=O)n3-c3ccccc3)CC2)c1`, the Potency result is “inactive”.

For `CC1(CCCCc2ccccc2)COc2ccc(C(=O)NC3CCC(O)CC3)cc2N1` (stereo not drawn), the Potency result was “inactive”.

On to `Cc1cc(C)c(S(=O)(=O)Nc2cc(Cl)c3oc4c(c3c2)C(=O)CCC4)cc1C`, for which the Potency entry was “inactive”.

`O=C(NCc1nnc2ccc(-c3ccccc3)nn12)c1cc(Cl)ccc1F`: the Potency result was “inactive”.

In the case of `O=C1N(c2ccccc2C(F)(F)F)O[C@@]1(c1ccccc1)C1CCCCC1`, the Potency was 5.31 µM (active).

Turning to `Oc1c(CN2CCCC2)cc(COCc2ccccc2)c2cccnc12`, the Potency is 6.68 µM (active).

`F[C@@H]1CN(CC2CC2)C[C@@H]1OCc1nc2ccccc2o1`: the Potency entry is “inactive”.

Consider `CCN1CCN(C(=O)c2ccc3c(c2)N(Cc2ccccc2F)C(=O)c2ccccc2S3=O)CC1` (stereo not drawn), for which the Potency is 0.842 µM (active).

`CN(CCNC(=O)c1cc2c(-c3ccccc3F)nn(C)c2s1)C1CCCCC1`: the Potency was 5.96 µM (active).

Consider `O=C(c1cc(-c2ccccc2)n[nH]1)N1CCCC(Cc2noc(-c3cnccn3)n2)C1` (stereo not drawn), for which the Potency result is “inactive”.

Turning to `COc1ccccc1CN1CCC(CNC(=O)c2cnn(-c3ccc(Cl)cc3)c2C2CCN(C(=O)OC(C)(C)C)CC2)CC1`, the Potency is 2.66 µM (active).

For the compound `O=c1c2ccccc2nc(/C=C/c2cc(Br)ccc2O)n1CCCO`, the Potency is 9.44 µM (active).

For the compound `Cc1cccc(CCNC(=O)CCS(=O)(=O)c2cc3c(cc2Cl)NC(=O)CO3)c1`, the Potency result was “inactive”.

For the compound `Cc1noc([C@@H]2CN(C(=O)c3cccc(C(F)(F)F)c3)C[C@H]2C(N)=O)n1`, the Potency result is “inactive”.

As for `Cc1sc2nc(-c3ccccn3)[nH]c(=O)c2c1-c1ccccc1`, the Potency is 13.3 µM (active).

With `CCC(=O)N1CCc2cc(Br)cc(S(=O)(=O)N3CCCCC3CC)c21` (stereo not drawn), the Potency was 1.06 µM (active).

On to `COC[C@H]1CCCN1[C@@H]1[C@H](O)[C@H](CO)O[C@@H]1CN(Cc1cccc(Cl)c1)Cc1cccc(Cl)c1`, for which the Potency is 10.6 µM (active).

As for `CCOC(=O)c1c(CN(C)C)n(-c2ccc(C)cc2)c2cc(Br)c(O)cc12`, the Potency was 4.22 µM (active).
